Assay results reported in the supplement of paper PMC10849652.
The full data set covers some 7,900 targets. This sample favours those with a hit. About 0.6% of all pairs of compound and target were hits. Values without a mark were called inactive.

Experiments:
Assay in all cases: log2 fold change, soluble protein after heating vs DMSO (PISA); higher = thermal stabilisation; K562 cells, 10 uM, 30 min; active = over 0.2 and 3.5 SD of the protein, either way, in both replicates (recomputed)
saracatinib = compound: CN1CCN(CCOc2cc(OC3CCOCC3)c3c(Nc4c(Cl)ccc5c4OCO5)ncnc3c2)CC1 [saracatinib]
Method in brief: (§1)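 K562 cells at 2×10^6 cells/mL were treated with 10 μM compound for 30 min. Aliquots were heated for 3 min across 48°C-58°C, pooled, and extracted in PBS with 0.5% NP-40 at 4°C; soluble protein was the supernatant after 21,000xg for 90 min. Soluble protein was quantified by TMTpro 16plex LC-MS/MS with channel sums equalised, and reported as log2 fold change in thermal stability against DMSO controls, with values from duplicates.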

sotrastaurin = compound: CN1CCN(c2nc(C3=C(c4c[nH]c5ccccc45)C(=O)NC3=O)c3ccccc3n2)CC1 [sotrastaurin]
Method in brief: as §1

alvocidib = compound: CN1CC[C@H](c2c(O)cc(O)c3c(=O)cc(-c4ccccc4Cl)oc23)[C@H](O)C1 [alvocidib]
Method in brief: as §1

Tubastatin A = compound: CN1CCc2c(c3ccccc3n2Cc2ccc(C(=O)NO)cc2)C1 [Tubastatin A]
Method in brief: as §1

[1] = compound: CNC(=O)C1=CC=CC=C1NC2=NC(=NC=C2Cl)NC3=C(C=C(C=C3)N4CCOCC4)OC
Method in brief: as §1

defactinib = compound: CNC(=O)c1ccc(Nc2ncc(C(F)(F)F)c(NCc3nccnc3N(C)S(C)(=O)=O)n2)cc1 [defactinib]
Method in brief: as §1

rucaparib = compound: CNCc1ccc(-c2[nH]c3cc(F)cc4c3c2CCNC4=O)cc1 [rucaparib]
Method in brief: as §1

[2] = compound: CNc1nc(-c2ccc3c(N)n[nH]c3c2)cc(N2C[C@@H](C(=O)NC3CCCCC3)CC[C@H]2C)n1
Method in brief: as §1

encorafenib = compound: COC(=O)N[C@@H](C)CNc1nccc(-c2cn(C(C)C)nc2-c2cc(Cl)cc(NS(C)(=O)=O)c2F)n1 [encorafenib]
Method in brief: as §1

[3] = compound: COC(=O)[C@H](CCSC)NC(=O)C1=C(C=C(C=C1)NC[C@H](CS)N)C2=CC=CC=C2
Method in brief: as §1

Chain of UniProt Q9NUN5 (Q9NUN5 whole entry, looked up): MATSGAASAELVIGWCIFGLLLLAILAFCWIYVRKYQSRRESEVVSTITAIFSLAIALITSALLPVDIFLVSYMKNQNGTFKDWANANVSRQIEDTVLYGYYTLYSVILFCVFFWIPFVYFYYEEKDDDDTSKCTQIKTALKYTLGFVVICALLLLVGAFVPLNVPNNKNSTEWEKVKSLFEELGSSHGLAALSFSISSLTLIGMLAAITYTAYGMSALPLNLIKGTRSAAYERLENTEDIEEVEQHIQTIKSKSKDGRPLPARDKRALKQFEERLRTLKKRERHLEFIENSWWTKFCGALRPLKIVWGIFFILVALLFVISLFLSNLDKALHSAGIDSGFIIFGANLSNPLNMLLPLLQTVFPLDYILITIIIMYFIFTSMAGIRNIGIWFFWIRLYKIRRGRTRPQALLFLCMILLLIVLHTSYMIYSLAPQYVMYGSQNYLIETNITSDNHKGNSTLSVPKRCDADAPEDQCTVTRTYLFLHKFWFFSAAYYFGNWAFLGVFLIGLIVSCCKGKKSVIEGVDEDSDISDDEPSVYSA
Chain of UniProt Q9NYL2 (Q9NYL2 whole entry, looked up): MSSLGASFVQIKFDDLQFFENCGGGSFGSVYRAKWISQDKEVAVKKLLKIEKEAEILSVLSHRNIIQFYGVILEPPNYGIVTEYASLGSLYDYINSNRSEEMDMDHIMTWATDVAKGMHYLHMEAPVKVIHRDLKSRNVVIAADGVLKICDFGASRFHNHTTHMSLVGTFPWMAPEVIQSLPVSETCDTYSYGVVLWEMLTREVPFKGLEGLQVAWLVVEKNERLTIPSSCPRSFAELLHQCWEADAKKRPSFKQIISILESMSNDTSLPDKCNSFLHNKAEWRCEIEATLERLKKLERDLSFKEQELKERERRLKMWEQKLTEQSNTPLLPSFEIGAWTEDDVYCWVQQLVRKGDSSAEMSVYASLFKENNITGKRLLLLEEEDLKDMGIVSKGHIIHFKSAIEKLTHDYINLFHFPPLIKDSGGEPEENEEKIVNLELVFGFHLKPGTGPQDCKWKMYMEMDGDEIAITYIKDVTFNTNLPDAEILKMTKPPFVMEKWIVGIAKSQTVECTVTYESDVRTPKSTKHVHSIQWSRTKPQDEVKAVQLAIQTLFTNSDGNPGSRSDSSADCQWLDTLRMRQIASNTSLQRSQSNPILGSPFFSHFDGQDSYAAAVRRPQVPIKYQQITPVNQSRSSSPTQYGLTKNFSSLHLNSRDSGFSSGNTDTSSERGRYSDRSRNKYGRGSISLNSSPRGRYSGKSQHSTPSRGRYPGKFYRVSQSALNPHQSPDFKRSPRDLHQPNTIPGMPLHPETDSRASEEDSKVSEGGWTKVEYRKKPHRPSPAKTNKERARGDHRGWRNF
Chain of UniProt O95372 (O95372 whole entry, looked up): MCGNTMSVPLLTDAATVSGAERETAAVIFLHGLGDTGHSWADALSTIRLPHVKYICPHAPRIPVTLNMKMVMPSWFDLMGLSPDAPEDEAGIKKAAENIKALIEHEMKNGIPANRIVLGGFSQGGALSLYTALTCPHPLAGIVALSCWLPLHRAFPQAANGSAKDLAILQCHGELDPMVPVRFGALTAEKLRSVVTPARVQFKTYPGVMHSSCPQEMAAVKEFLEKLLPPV
Chain of UniProt O43766 (O43766 whole entry, looked up): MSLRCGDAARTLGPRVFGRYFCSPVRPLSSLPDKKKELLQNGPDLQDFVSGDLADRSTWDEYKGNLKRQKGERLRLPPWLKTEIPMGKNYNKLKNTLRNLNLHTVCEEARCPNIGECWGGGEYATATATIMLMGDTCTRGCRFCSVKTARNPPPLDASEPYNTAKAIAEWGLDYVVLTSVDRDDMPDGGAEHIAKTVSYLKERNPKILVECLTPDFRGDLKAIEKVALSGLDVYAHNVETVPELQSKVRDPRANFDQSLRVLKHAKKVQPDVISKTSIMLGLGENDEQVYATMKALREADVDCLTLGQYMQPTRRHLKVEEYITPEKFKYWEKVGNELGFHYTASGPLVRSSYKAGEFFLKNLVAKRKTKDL
Chain of UniProt Q6P1A2 (Q6P1A2 whole entry, looked up): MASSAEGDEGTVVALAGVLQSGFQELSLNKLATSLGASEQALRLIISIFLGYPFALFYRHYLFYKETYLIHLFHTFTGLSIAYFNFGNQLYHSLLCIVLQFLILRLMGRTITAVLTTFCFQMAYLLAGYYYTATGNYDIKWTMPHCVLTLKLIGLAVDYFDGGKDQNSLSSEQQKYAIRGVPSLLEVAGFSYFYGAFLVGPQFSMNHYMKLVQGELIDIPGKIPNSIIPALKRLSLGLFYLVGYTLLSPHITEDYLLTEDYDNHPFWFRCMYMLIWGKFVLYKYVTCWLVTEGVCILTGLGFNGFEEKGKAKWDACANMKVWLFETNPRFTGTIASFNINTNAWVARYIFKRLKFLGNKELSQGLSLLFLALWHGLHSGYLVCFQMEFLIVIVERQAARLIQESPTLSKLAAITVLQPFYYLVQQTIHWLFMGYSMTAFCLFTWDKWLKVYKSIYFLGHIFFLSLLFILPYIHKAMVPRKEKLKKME
Chain of UniProt P49441 (P49441 whole entry, looked up): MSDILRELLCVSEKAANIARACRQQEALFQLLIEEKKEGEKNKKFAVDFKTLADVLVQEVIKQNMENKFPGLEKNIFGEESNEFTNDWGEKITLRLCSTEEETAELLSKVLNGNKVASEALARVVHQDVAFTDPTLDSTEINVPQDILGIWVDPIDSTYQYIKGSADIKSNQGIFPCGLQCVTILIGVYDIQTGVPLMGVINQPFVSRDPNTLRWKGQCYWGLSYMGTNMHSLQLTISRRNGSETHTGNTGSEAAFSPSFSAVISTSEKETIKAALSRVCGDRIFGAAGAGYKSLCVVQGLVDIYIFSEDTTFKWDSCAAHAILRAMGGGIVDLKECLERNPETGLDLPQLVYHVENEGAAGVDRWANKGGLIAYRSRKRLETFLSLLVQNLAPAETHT
Chain of UniProt Q9GZY8 (Q9GZY8 whole entry, looked up): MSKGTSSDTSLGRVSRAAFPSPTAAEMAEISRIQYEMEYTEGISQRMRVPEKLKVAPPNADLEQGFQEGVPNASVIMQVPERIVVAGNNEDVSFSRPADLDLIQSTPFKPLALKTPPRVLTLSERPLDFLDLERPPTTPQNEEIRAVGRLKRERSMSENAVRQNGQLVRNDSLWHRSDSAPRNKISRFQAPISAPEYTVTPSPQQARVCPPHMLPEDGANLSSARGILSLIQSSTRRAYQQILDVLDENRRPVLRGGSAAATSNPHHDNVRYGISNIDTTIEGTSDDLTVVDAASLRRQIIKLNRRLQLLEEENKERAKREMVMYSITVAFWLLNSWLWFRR
Chain of UniProt P49006 (P49006 whole entry, looked up): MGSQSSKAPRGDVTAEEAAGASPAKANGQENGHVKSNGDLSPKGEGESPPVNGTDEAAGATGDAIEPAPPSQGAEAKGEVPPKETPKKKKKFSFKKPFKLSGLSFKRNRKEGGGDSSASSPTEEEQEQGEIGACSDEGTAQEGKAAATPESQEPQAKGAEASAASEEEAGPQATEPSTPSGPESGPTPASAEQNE
Chain of UniProt Q9UIQ6 (Q9UIQ6 whole entry, looked up): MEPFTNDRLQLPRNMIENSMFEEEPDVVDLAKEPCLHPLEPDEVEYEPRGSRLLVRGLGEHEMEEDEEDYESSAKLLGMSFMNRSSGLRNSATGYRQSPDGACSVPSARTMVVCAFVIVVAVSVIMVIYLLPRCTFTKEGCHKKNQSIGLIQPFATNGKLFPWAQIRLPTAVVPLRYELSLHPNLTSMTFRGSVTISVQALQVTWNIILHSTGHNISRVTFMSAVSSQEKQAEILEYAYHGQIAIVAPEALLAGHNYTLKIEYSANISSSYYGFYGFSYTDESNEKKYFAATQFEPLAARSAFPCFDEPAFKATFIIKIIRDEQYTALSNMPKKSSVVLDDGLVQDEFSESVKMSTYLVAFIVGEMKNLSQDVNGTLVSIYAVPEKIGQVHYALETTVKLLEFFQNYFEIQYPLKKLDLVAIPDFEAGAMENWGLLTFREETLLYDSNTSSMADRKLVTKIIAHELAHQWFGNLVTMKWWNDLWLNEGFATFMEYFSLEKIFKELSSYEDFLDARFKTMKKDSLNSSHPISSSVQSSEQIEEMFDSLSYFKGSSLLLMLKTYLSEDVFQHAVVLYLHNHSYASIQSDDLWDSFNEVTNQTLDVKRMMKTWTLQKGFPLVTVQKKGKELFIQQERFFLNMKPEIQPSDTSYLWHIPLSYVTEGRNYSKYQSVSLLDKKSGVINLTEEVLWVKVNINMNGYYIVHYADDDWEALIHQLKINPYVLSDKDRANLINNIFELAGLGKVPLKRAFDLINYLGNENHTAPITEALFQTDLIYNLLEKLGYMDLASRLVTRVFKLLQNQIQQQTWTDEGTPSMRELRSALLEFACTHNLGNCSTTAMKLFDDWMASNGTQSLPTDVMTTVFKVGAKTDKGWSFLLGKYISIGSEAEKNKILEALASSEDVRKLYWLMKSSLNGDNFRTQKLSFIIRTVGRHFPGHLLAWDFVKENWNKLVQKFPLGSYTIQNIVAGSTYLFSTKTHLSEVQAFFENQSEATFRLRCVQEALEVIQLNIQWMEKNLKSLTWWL

Target	log2 fold change (saracatinib)	log2 fold change (sotrastaurin)	log2 fold change (alvocidib)	log2 fold change (Tubastatin A)	log2 fold change [1]	log2 fold change (defactinib)	log2 fold change (rucaparib)	log2 fold change [2]	log2 fold change (encorafenib)	log2 fold change [3]
KLHL18 (UniProt O94889)	-0.033	-0.042	-0.084	0.144	-0.077	-0.04	-0.042	0.007	0.019	-0.05
LNPEP (UniProt Q9UIQ6)	0.048	0.037	0.01	-0.001	-0.01	-0.054	-0.014	-0.02	-0.008	0.012
MICOS13 (UniProt Q5XKP0)	0.039	0.01	-0.001	0	0.005	-0.07	-0.041	-0.017	-0.028	-0.005
MFF (UniProt Q9GZY8)	0.003	-0.027	-0.06	0.012	-0.127	-0.025	-0.059	-0.078	0.015	0.092
INPP1 (UniProt P49441)	0.071	0	-0.011	0.061	0.044	-0.032	-0.029	0.048	0.038	-0.038
MAGOHB (UniProt Q96A72)	-0.047	-0.009	0.03	0.014	-0.007	-0.003	-0.021	0.022	0.019	-0.071
ILRUN (UniProt Q9H6K1)	-0.132	-0.029	-0.022	0.116	0.023	-0.036	0.037	0.049	0.045	0.121
KIF13A (UniProt Q9H1H9)	0.063	0.041	-0.01	0.028	0.1	-0.026	0.008	-0.093	-0.025	0.034
MAPK9 (UniProt P45984)	-0.118	0.046	0.002	-0.013	0.328 (active)	0.003	-0.02	0	0.018	0.029
LPIN3 isoform 2 (UniProt Q9BQK8)	-0.101	0.171	-0.074	0.093	-0.087	-0.022	0.049	0.049	0.051	-0.012
LPCAT3 (UniProt Q6P1A2)	-0.048	-0.14	-0.002	0	0.093	0	-0.074	0.138	-0.026	-0.021
MAPKAPK5 (UniProt Q8IW41)	0.008	-0.028	0.062	0.036	-0.02	-0.032	0.095	-0.039	-0.016	0
MCL1 (UniProt Q07820)	0.011	-0.114	-0.056	0.268	-0.022	-0.015	0.029	-0.063	0.004	0.047
LIAS (UniProt O43766)	0.049	0.271 (active)	0.065	-0.056	0.029	0.018	0.017	-0.027	0	0.022
ILF3 isoform 7 (UniProt Q12906)	0.001	0.087	0.362	-0.044	0.03	0.554 (active)	0.202	-0.003	0.032	0
LMBRD1 (UniProt Q9NUN5)	0.154	0.023	0.042	0.098	0.052	0.047	-0.023	-0.173	0.053	-0.057
LUC7L2 (UniProt Q9Y383)	0.022	-0.01	-0.246	0.007	-0.304 (active)	-0.267 (active)	-0.077	-0.047	0.065	0.03
ITIH4 (UniProt Q14624)	0.045	0.271	0.005	-0.003	-0.001	0.101	-0.142	-0.124	-0.001	-0.009
MARK2 (UniProt E9PC69)	-0.103	-0.555	-0.007	0.278	-1.12 (active)	-0.07	0.187	0.037	0.144	-0.028
MARCKSL1 (UniProt P49006)	0.02	0.315 (active)	-0.005	-0.043	0.013	0.007	-0.035	0.063	-0.04	-0.008
KDM5D isoform 3 (UniProt Q9BY66)	-0.063	0.078	-0.193	-0.451 (active)	0.026	-0.357	0.067	-0.078	0.198	-0.05
MAP3K20 (UniProt Q9NYL2)	-0.106	0.055	0.065	0.004	0.054	-0.018	0.002	0.01	0.02	-0.034
MICU1 isoform 3 (UniProt Q9BPX6)	-0.073	0	0.005	-0.007	-0.054	0.172	0.134	-0.012	0.121	-0.05
KDELR2 (UniProt P33947)	0.094	0.061	0.018	-0.295	0.04	-0.004	-0.072	-0.058	-0.005	0.023
LRFN1 (UniProt Q9P244)	0.053	-0.08	-0.44 (active)	-0.006	-0.24	-0.048	0.062	-0.028	-0.227	-0.069
LYPLA2 (UniProt O95372)	-0.063	-0.039	-0.126	0.018	0.007	-0.09	-0.041	-0.01	-0.031	0.087
MAGEA9 (UniProt P43362)	0.041	-0.037	-0.346	-0.038	-0.001	-0.175	-0.153	0.015	0.039	-0.082
MAST4 (UniProt O15021)	0.006	-0.103	-0.065	0.012	-0.087	-0.149	-0.101	-0.006	0.042	-0.017
KPNA6 (UniProt O60684)	-0.004	-0.117	-0.073	0.008	0.082	-0.06	0.092	-0.042	0.12	-0.099
IRF2BPL (UniProt Q9H1B7)	0.003	-0.044	-0.079	0.053	0.032	-0.038	0.015	-0.045	-0.06	-0.027
